PubChem BioAssay AID504594 (Broad Institute, 2011)
Out of some 2,000 compounds screened, fewer than 10 were called active. Only a sample is shown. Unmarked numbers belong to inactive results.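 The calls were made as follows: active = growth inhibition of at least 75% in every replicate, which also brings the mean inhibition to 75% or more; inconclusive = mean inhibition 75% or more but some replicate under 75%; inactive = the rest.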

experiment: reduced viability of yeast carrying PfHsp90 – S. cerevisiae, BacTiter-Glo luminescence, antimalarial PfHsp90 inhibitor project, primary screen (AID 504594);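 also: 0% = DMSO neutral control wells and 100% = 20 µM radicicol control wells; higher value means stronger growth inhibition because the sign is flipped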; conditions: S. cerevisiae expressing PfHsp90, BacTiter-Glo growth, 48 h; at 9.4 µM; hits give high values

Q: Which growth inhibition does the source give for `N#Cc1cc2c([nH]c1=O)CCCC2` here?
A: The growth inhibition was 8.49%.

Q: With `Cc1[nH]c2ccccc2c1C(=O)C(=O)NCc1ccco1` as the compound, how does the growth inhibition read?
A: Its growth inhibition is 5.84%.

Q: Which growth inhibition does the source give for `O=C(Cc1ccccc1[N+](=O)[O-])NCc1ccncc1` here?
A: The growth inhibition was 15%.

Q: Which growth inhibition does the source give for `COc1c2occc2c(OC)c2c(=O)cc(C(F)(F)C(F)(F)F)oc12` here?
A: The growth inhibition was -5.37%.

Q: With `C#CCOc1ccc2c(C)cc(=O)oc2c1` as the compound, how does the growth inhibition read?
A: Its growth inhibition is -0.459%.

Q: Which growth inhibition does the source give for `O=C(NCCc1nc2ccccc2[nH]1)c1cccc(Br)c1` here?
A: The growth inhibition was 2.71%.

Q: Which growth inhibition does the source give for `O=C(Nc1ccc(F)c([N+](=O)[O-])c1)c1ccc2c(c1)OCCO2` here?
A: Its growth inhibition is -4.38%.

Q: For `CC(C)(C)C(=O)NCCCNc1ccc([N+](=O)[O-])cc1`, which growth inhibition is on record?
A: Its growth inhibition is 4.14%.

Q: For `COc1ccc(OC)c(-c2oc3ccccc3c(=O)c2O)c1`, which growth inhibition is on record?
A: The growth inhibition was -8.17%.

Q: For `O=C1c2ccccc2C(=O)N1/N=C/c1ccc(Oc2ccc([N+](=O)[O-])cn2)cc1`, which growth inhibition is on record?
A: The growth inhibition was 4.52%.

Q: With `O=C(NCc1ccco1)/C(=C\C=C\c1ccccc1)NC(=O)c1ccccc1Br` as the compound, how does the growth inhibition read?
A: Its growth inhibition is -0.463%.

Q: With `CC(C)CCNC(=O)[C@H](CC(C)C)NC(=O)[C@H]1O[C@@H]1C(=O)O` as the compound, how does the growth inhibition read?
A: The growth inhibition was -0.406%.

Q: With `CCOC(=O)NN1C(=O)c2ccccc2NC1c1ccc(OC)c(OC)c1` (configuration not stated) as the compound, how does the growth inhibition read?
A: The growth inhibition was -6.91%.

Q: With `CC(C)NC(=O)C1(c2ccccc2)CCOCC1` as the compound, how does the growth inhibition read?
A: The growth inhibition was -8.01%.

Q: Which growth inhibition does the source give for `C[N+]12CCCCC1C(COC(=O)c1ccc3c(c1)OCO3)CCC2` (configuration not stated) here?
A: Its growth inhibition is 1.34%.

Q: For `CC(=O)Oc1ccc(C2OC(=O)c3ccccc3N2C(C)=O)cc1` (configuration not stated), which growth inhibition is on record?
A: Its growth inhibition is -6.47%.

Q: With `CC(=O)c1ccc(CCCCCCCCCC(=O)O)s1` as the compound, how does the growth inhibition read?
A: Its growth inhibition is -16.6%.

Q: Which growth inhibition does the source give for `CCSc1nc(O)c(C2OC(=O)c3c2ccc(OC)c3OC)c(=O)n1CC` (configuration not stated) here?
A: Its growth inhibition is 9.9%.

Q: For `O=C(NCCNc1ccc(Cl)cc1[N+](=O)[O-])c1cccnc1`, which growth inhibition is on record?
A: Its growth inhibition is 1.09%.

Q: For `CC(=O)O[C@H]1C(=O)[C@@]2(C)[C@H]([C@H](OC(=O)c3ccccc3)[C@]3(O)C[C@H](OC(=O)[C@H](O)C(NC(=O)c4ccccc4)c4ccccc4)C(C)=C1C3(C)C)[C@]1(OC(C)=O)CO[C@@H]1C[C@@H]2O` (some centres not stated), which growth inhibition is on record?
A: Its growth inhibition is 4.3%.

Q: For `CC(C)CN1CCN(Cc2ccc3ncccc3c2)CC1CCO` (configuration not stated), which growth inhibition is on record?
A: The growth inhibition was -15.2%.

Q: With `O=C1C(=O)N2C(=C1C(=O)N1CCCCCC1)c1ccccc1CC21CCCC1` as the compound, how does the growth inhibition read?
A: Its growth inhibition is -4.5%.

Q: Which growth inhibition does the source give for `Cc1ccc(Nc2ncccc2C(=O)O)cc1C` here?
A: The growth inhibition was -4.41%.

Q: With `CCOC(=O)C1=C(N)Oc2c(oc(CO)cc2=O)C1c1ccc(F)c(F)c1` (configuration not stated) as the compound, how does the growth inhibition read?
A: The growth inhibition was -16.3%.

Q: Which growth inhibition does the source give for `Cc1cccc(Oc2coc3cc(OC(=O)c4cncc(Br)c4)ccc3c2=O)c1` here?
A: Its growth inhibition is -0.933%.

Q: Which growth inhibition does the source give for `Cc1csc(CCc2nc(C)cs2)n1` here?
A: The growth inhibition was 0.825%.

Q: Which growth inhibition does the source give for `Cc1ccc(C(=O)Nc2ccc(O)cc2C(=O)O)cc1C` here?
A: The growth inhibition was 4.07%.

Q: For `Cc1ccc2c(c1)C1OCCC1C1N2C(=O)C2C(C(=O)O)C3C=CC21O3` (configuration not stated), which growth inhibition is on record?
A: Its growth inhibition is -2.86%.

Q: With `CC(C)c1ccc(/C=C/C(=O)O)cc1` as the compound, how does the growth inhibition read?
A: Its growth inhibition is -10.9%.

Q: Which growth inhibition does the source give for `CCOCCn1c(C(C)O)nc2ccccc21` (configuration not stated) here?
A: Its growth inhibition is -8.58%.

Q: For `COc1ccc(/C=C2\CC/C(=C\c3ccc(OC)c(OC)c3)C2=O)cc1OC`, which growth inhibition is on record?
A: The growth inhibition was -15.8%.

Q: For `Cc1cc(Cl)cc2c1NC(=O)[C@]21[C@@H]2C(=O)N(Cc3ccccc3)C(=O)[C@@H]2[C@@H]2CCCN21`, which growth inhibition is on record?
A: Its growth inhibition is 6.75%.

Q: With `O=C1Nc2ccc3sc4ccccc4c3c2C1=O` as the compound, how does the growth inhibition read?
A: Its growth inhibition is -1.28%.

Q: Which growth inhibition does the source give for `O=Cc1ccc(N2CCCCC2)cc1` here?
A: Its growth inhibition is -3.18%.

Q: Which growth inhibition does the source give for `CCc1nc2ccccc2n1Cc1ccc(OC)c(OC)c1` here?
A: The growth inhibition was 2.55%.

Q: Which growth inhibition does the source give for `Clc1ccc2c(c1)[C@H]1OCC[C@H]1[C@@H](c1ccco1)N2` here?
A: Its growth inhibition is 1.42%.

Q: Which growth inhibition does the source give for `Cc1csc(-c2coc3cc(O)cc(C)c3c2=O)n1` here?
A: Its growth inhibition is 23.5%.

Q: With `COc1cc(CNc2ccc(C)c(C)c2)cc(OC)c1OC` as the compound, how does the growth inhibition read?
A: The growth inhibition was 13.4%.

Q: For `Cc1oc(/C=N/NC(=O)CC2(C)OCCO2)cc1Br`, which growth inhibition is on record?
A: The growth inhibition was -11.1%.

Q: Which growth inhibition does the source give for `COc1ccc(C(=O)CCN2CCc3cc(OC)c(OC)cc3C2)cc1` here?
A: Its growth inhibition is 4.16%.

Q: With `CCCCOn1c(C)c(C(C)=O)c2c3no[n+]([O-])c3ccc21` as the compound, how does the growth inhibition read?
A: Its growth inhibition is -14.4%.

Q: For `CCOC(=O)N1c2ccccc2C=CC1OCC` (configuration not stated), which growth inhibition is on record?
A: Its growth inhibition is -5.21%.

Q: For `COc1ccc(CCn2c(C)cc3c(c2=O)C(c2ccncc2)C(C#N)=C(N)O3)cc1OC` (configuration not stated), which growth inhibition is on record?
A: Its growth inhibition is -3.67%.

Q: For `CC(C)(C)NCC(O)COc1ccccc1C(=O)CCc1ccccc1` (configuration not stated), which growth inhibition is on record?
A: Its growth inhibition is -4.71%.

Q: For `COc1ccc2[nH]c(=O)c(CNC3CCCCC3)cc2c1`, which growth inhibition is on record?
A: Its growth inhibition is -29%.

Q: For `CCc1cc2c(=O)c(-c3ccc4c(c3)OCCO4)coc2c(CN2CCCCC2C)c1O` (configuration not stated), which growth inhibition is on record?
A: The growth inhibition was -11.5%.

Q: Which growth inhibition does the source give for `Cc1c2c(nc3c(C)cccc13)OC(C)C2` (configuration not stated) here?
A: Its growth inhibition is 8.19%.
